EP2 mod: EP2 receptor modulators, cAMP readout, primary screen, cell-based, HTRF cAMP, PGE2 stimulation; Prostaglandin E2 receptor EP2 subtype (Homo sapiens), P43116; EP2-expressing cells, cAMP HTRF FRET, PGE2 co-stimulation; induction, % at 25 µM; 260,000 tested, 0.83% active;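 active = compounds whose cAMP rise, as percent of the full-agonist control response, exceeds 60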;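 note: rat C6 glioma line stably carrying human EP2 under a CMV promoter; the protocol text gives 20 µM as final concentration; 100% = response of wells given 1 µM PGE2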
CHT inh: inhibitors of human choline transporter CHT; High affinity choline transporter 1 (Homo sapiens), Q9GZV3; CHT-expressing cells, membrane potential dye, choline response; active compounds read low; B-score at 10 µM; 310,000 tested, 0.86% active; AID 488975, 2010;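 active = B-score over 3 SD under the library average, and starting fluorescence ratio not unusually high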;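 note: choline stimulus applied at its EC90 after an EC20 pre-addition; B-score computed on integrated fluorescence ratio after choline addition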
Target sequence (Q9GZV3 whole entry, looked up): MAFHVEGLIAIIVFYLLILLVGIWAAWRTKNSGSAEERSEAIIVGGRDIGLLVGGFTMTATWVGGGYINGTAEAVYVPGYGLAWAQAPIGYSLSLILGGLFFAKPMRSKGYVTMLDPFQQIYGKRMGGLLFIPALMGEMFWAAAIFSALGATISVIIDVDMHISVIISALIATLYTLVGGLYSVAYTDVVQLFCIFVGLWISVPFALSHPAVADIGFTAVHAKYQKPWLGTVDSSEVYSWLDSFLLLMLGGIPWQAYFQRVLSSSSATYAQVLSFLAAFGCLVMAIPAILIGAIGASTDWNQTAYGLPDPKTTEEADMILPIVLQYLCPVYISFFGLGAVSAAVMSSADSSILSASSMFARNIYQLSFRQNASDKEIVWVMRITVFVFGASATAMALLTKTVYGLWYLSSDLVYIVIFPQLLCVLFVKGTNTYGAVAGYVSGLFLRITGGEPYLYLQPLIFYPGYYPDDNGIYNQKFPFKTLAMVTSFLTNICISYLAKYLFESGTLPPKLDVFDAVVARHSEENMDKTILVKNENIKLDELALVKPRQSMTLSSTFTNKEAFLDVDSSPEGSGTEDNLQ
PGE2 EP2 inh: human EP2 receptor antagonists, primary screen, TR-FRET cAMP, C6 glioma cells; AID 1422, 2008; 260,000 tested, 0.52% active; inhibition, % at 25 µM; C6 glioma cells expressing human EP2; cells stimulated with saturating PGE2;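 active = percent inhibition above 40 after rounding to a whole number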;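 note: rat C6 glioma host cells with rolipram phosphodiesterase inhibitor present; the protocol text gives 20 µM as final concentration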
CHT PAM: CHT positive allosteric modulators, primary screen, cell-based, membrane potential dye, choline EC20; CHT-expressing cells; active compounds read high; LV-AA mutant CHT in HEK293 cells; B-score at 10 µM; 310,000 tested, 0.49% active; AID 488977, 2010;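 active = initial fluorescence not abnormally high and integrated response B-score, plate-corrected, over 3 SD above library mean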
* hit, by the source's call; i = inactive; · = not tested or not shown; ! = a repeat was not active. Sampled rows, rich in hits. Any-hit rate of the full collection: about 2.1%.

SMILES | EP2 mod | CHT inh | PGE2 EP2 inh | CHT PAM
CC(C)(C)OC(=O)[C@H]([C@@H]1N[C@@H](C(=O)O)C(C)(C)S1)N1C(=O)c2ccccc2C1=O | 16 | · | 42* | ·
OC(c1cc(C(F)(F)F)nc2c(C(F)(F)F)cccc12)C1CCCCN1 (configuration not stated) | -22 | i | 16 | i
COc1ccc(-c2csc(NC(=O)c3ccccc3NS(=O)(=O)c3ccc(F)c(F)c3)n2)cc1 | -23 | -8.4* | 24 | i
COc1ccccc1CN(Cc1cccnc1)CC1CCCO1 (configuration not stated) | 0 | · | 7 | ·
OC(c1cc(-c2ccc(C(F)(F)F)cc2)nc(C(F)(F)F)c1)C1CCCCN1 (configuration not stated) | -30 | i | 54* | i
Cn1c(SCC(=O)N2c3ccccc3CCc3ccccc32)nnc1-c1ccco1 | -6 | · | 7 | ·
COc1cc(NS(=O)(=O)c2ccc(C)cc2)ccc1-n1cnnn1 | 21 | i | 153* | i
O=C1COc2ccc(N3C(=O)C=CC3=O)cc2N1 | -34 | i | 46* | i
Cc1ccc(C)c(NC(=O)c2cc(-c3ccccc3)nn2-c2ccccc2)c1 | 64* | i | 2 | i
O=C1OC2(c3ccc(O)cc3Oc3cc(O)ccc32)c2c1c(-c1ccccc1)c(-c1ccccc1)c(-c1ccccc1)c2-c1ccccc1 | 5 | · | 45* | ·
Cc1ccc(C)c(N2CCN(C(=O)Cc3c(C(=O)O)[nH]c4ccc(Cl)cc34)CC2)c1 | 35 | i | 13 | i
Clc1ccc(CNCc2c(Cl)nc3ccccc3c2N2CCOCC2)cc1 | -33 | · | 3 | ·
CC(=O)n1cc(-c2ccncc2)c2ccccc21 | 7 | i | 5 | 6.5*
CC1=C(C#N)c2nc(N)c(C#N)c(C)c2/C1=C\c1ccc(C)cc1 | -111 | i | 40*! | i
CCc1ccc(/C=C2/SC(=S)N(CCC(=O)Nc3ccc(C(=O)O)cc3)C2=O)cc1 | · | i | · | i
CC(CN1CCCC1)OC(=O)c1ccccc1Cl (configuration not stated) | · | i | · | i
COC(=O)CSc1nc2c(c(-c3ccc(O)cc3)c1C#N)CCCC2 | 62* | i | 3 | i
C=CCn1c(=NC(=O)c2ccco2)sc2cc(C(=O)OCC)ccc21 | 33 | i | 41* | i
COc1ccc(CNc2nc(=S)[nH]c3cc(OC)c(OC)cc23)cc1 | · | i | · | i
COc1ccc(-c2cc(-c3ccc(C)cc3)nc(N)c2C#N)cc1OC | -133 | · | 11 | ·
O=[N+]([O-])c1cccc(-c2csc(Nc3ccccc3)n2)c1 | 28 | i | 8 | i
COc1ccccc1NC(=S)N(CCCO)Cc1cc2ccc(C)c(C)c2[nH]c1=O | -26 | · | 10 | ·
O=C(CCCc1ccccc1)Nc1ccnn1C1CCN(Cc2ccccc2)CC1 | · | i | · | i
Cc1cc(C)c(NC(=O)CSc2nnc3c4ccccc4n(C)c3n2)c(C)c1 | -5 | · | 16 | ·
CCOC(=O)CCN(Cc1cccs1)S(=O)(=O)c1ccc(Cl)cc1 | 61* | i | 8 | i
SMILES | EP2 mod | CHT inh | PGE2 EP2 inh | CHT PAM
O=C(O)c1ccccc1CN1CCC[C@@H](C(=O)O)C1 | 3 | · | 48* | ·
CCOC(=O)Nc1cccc(Nc2ccccc2)c1 | 62* | i | 6 | i
CCOC(=O)c1sc(NC(=O)c2ccc([N+](=O)[O-])o2)c(C#N)c1C | -68 | · | 7 | ·
CCOC(=O)CSc1nc(CC)nc2ccccc12 | 38 | i | 9 | i
COC(=O)c1ccc(N2CCOCC2)c(NC(=O)c2cccnc2)c1 | · | i | · | i
CCc1ccc(-n2nnnc2SCC(=O)N2c3ccccc3CC2C)cc1 (configuration not stated) | -31 | · | 5 | ·
N#Cc1c(Cl)c(Cl)c2nnc(-c3ccc(Br)cc3)n2c1Cl | -50 | i | 118* | i
Nc1ncnc2nc(-c3ccc(C[P+](c4ccccc4)(c4ccccc4)c4ccccc4)cc3)[nH]c12 | 25 | · | 40* | ·
Cc1ccc2cc(CN(Cc3nnnn3Cc3ccc(F)cc3)C3CCCCC3)c(=O)[nH]c2c1 | 2 | · | 8 | ·
O=C(NNC(=S)NC1CCCCC1)c1ccc(-n2cnnn2)cc1 | 0 | · | 9 | ·
CN(C)C[C@@H](O)c1ccc(Cl)c2ccccc12 | -26 | · | 47* | ·
COc1ccc2[nH]c(=O)c(CN(C(=S)NC(C)c3ccccc3)C3CCCC3)cc2c1 (configuration not stated) | 5 | · | 45* | ·
OCCOCCn1c(-c2ccccc2)nc(=S)c2c1CCCC2 | 8 | i | 15 | 6.4*
CC1CCCN(CC(=O)N2CCC(n3nnc4ccccc4c3=O)CC2)C1 (configuration not stated) | -14 | · | 12 | ·
CCC(=O)N1N=C(c2cccc(NS(C)(=O)=O)c2)CC1c1ccc(OC)c(OC)c1 (configuration not stated) | -1 | · | 8 | ·
O=S1(=O)c2ccccc2N=NN1Cc1ccc(Cl)c(Cl)c1 | -36 | i | 45* | i
CC1(c2ccccc2NC(=O)c2cccs2)CC1 | 65* | · | 10 | ·
O=C1c2ccccc2C(=O)c2c(Nc3ccc4c5c(cccc35)C(=O)c3ccccc3-4)cccc21 | 19 | · | 43* | ·
CC(C)c1nc(CNC(=O)c2ccc(OC3CCN(Cc4ccccn4)CC3)cc2)cs1 | · | i | · | i
Cc1nc2sc3c(c2c(=O)o1)CC(C)(C)OC3 | 14 | i | 9 | i
C=CCOc1ccccc1NC(=O)c1nnn(-c2ccccc2)c1C | 18 | · | 5 | ·
Cc1nc(SCC(=O)Nc2ccc(F)cc2)nc2c1CCCC2 | -82 | · | 54* | ·
Cc1ccc(S(=O)(=O)/N=C2/NC(=O)/C(=C/c3ccncc3)S2)cc1 | 0 | -5.3* | 8 | i
CCc1nnc(NC(=O)CSc2nc3ccc(C)cc3cc2C#N)s1 | -21 | · | 9 | ·
c1ccc2c(c1)COC(CCN1CCN(CCC3OCc4ccccc4CO3)CC1)OC2 | 9 | · | 5 | ·
CC(C)(C)OC(=O)N[C@@H](Cc1ccccc1)c1nnc(SCC(=O)O)o1 | 14 | i | 7 | i
CCC(C)(C)n1nnnc1C(c1ccc(C(F)(F)F)cc1)N1CCC(C)CC1 (configuration not stated) | 77* | · | 4 | ·
O=C(O)c1cccc(-c2ccc(/C=N/Nc3ccc([N+](=O)[O-])cc3)o2)c1 | -62 | i | 25 | i

Source: PubChem BioAssay
